Hits are enriched below; roughly 3.5% of the tested compounds scored in any of these assays.
TbPYK inhibitor – inhibitors of Trypanosoma brucei pyruvate kinase. Q57TT1. TbPYK enzyme, Kinase-Glo Plus ATP luminescence, 45 min. Potency, µM (top dose mostly 76.8 µM), for inactives: at the top dose activity, negative = inhibition, actives largely listed as inhibitors. 410,000 compounds, 0.12% hits. AID 624173; also: % is scaled to controls: 0 for no effect and ±100 for the full control effect; nearly all actives have a fitted effect of over 50% in size
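TbPYK + substrate in 50 mM TEA pH 7.2, 100 mM KCl, 10 mM MgCl2, 0.05% BSA, 0.01% Tween-20; cpd pinned; ADP 130 uM final; 45 min RT; Kinase-Glo Plus 10 min; luminescence endpoint.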
Sm TGR inh – blocks Schistosoma mansoni thioredoxin glutathione reductase; purified TGR, DTNB reduction, TNB absorbance 405 nm; Potency, µM (highest dose often 114 µM), for the others: at the top dose activity change, negative = inhibition, hits mostly inhibitors; 360,000 compounds, 3% hits; AID 485364; also: % is scaled to controls: 0 for no effect and ±100 for the full control effect; nearly all actives have a fitted effect of over 60% in size
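Kinetic colorimetric format: TGR-catalysed, NADPH-driven DTNB reduction monitored via TNB absorbance. Enzyme dispensed at 20 nM; compound exposure 15 min at room temperature before reaction start.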
Giardia FBPA inh – Giardia lamblia aldolase inhibition | Potency, µM (doses to about 59.6 µM), without a hit: at the top dose activity, negative = inhibition, actives largely listed as inhibitors | A8B2U2 | purified Giardia FBPA | 290,000 compounds, 0.71% hits | AID 2451; also: % is scaled to controls: 0 for no effect and ±100 for the full control effect; nearly all actives have a fitted effect of over 55% in size
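40 nM FBPA preincubated 10 min at RT with compound (up to 57.5 uM final), then substrate plus GAPDH/TPI/NAD/arsenate coupling and diaphorase/resazurin added. Fluorescence read after 20 min at RT, 525/598 nm.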
NS1 inh – influenza NS1 inhibition | 270,000 compounds, 0.4% hits | AID 2326 | Potency, µM (doses to about 46.1 µM), without a hit: top-dose activity, positive = more growth; calls by dose curve; also: actives are rising curves; nearly all actives have a fitted effect of over 50% in size
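S. cerevisiae expressing influenza A NS1, grown in glucose, washed, then diluted 1:100 into pH 6.0 -URA galactose medium with 23 nl compound. Growth recovery read as OD600; NS1-free strain serves as control.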
LmPK inhibitor – blocks Leishmania mexicana pyruvate kinase activity; Q27686; purified LmPK, Kinase-Glo ATP luminescence, 1 h; Potency, µM (titrated, usually from 57.5 µM), inactives show top-dose activity change, negative = inhibition, usual class: inhibitors; 290,000 compounds, 0.37% hits; also: % is scaled to controls: 0 for no effect and ±100 for the full control effect
Target sequence (Q27686 whole entry, looked up): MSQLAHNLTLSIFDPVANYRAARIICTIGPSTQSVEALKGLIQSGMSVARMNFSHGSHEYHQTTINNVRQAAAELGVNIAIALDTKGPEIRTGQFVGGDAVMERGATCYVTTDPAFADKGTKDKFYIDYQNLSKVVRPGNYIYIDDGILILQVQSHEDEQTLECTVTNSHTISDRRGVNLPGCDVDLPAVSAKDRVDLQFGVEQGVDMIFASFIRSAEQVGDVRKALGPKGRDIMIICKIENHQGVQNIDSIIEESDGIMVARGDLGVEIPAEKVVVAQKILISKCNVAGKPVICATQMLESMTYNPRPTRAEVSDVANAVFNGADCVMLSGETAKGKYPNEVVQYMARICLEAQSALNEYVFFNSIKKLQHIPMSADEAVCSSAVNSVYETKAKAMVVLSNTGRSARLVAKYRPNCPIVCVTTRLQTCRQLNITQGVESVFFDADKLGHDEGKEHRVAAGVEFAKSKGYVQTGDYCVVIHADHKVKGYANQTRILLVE
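qHTS format; LmPK 0.1 nM; substrates PEP 0.5 mM and ADP 0.1 mM. One-hour room-temperature incubation, then coupled luciferase luminescence; 0.5 nM enzyme wells mark activation.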
RE007 growth inh – less growth of the S. pombe RE007 Vpr strain | 360,000 compounds, 0.21% hits | AID 651644 | S. pombe RE007 Vpr strain, BacTiter-Glo ATP luminescence, 24 h | Potency, µM (top dose mostly 92.2 µM), for the others: top-dose activity change, negative = less growth, usual class: inhibitors; active = well fitted falling curve with a large enough effect; inconclusive = small, poorly fitted or top-dose-only effect; inactive = no such curve, though single readings can be large or run the other way; also: % is scaled to controls: 0 for no effect and ±100 for the full control effect; nearly all actives have a fitted effect of over 50% in size
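Fission yeast strain RE007, carrying one chromosomally integrated HIV-1 vpr copy, was seeded at OD 0.01 in PMG+AL medium with 23 nL pinned compound. After 24 h at 30 °C and 99% humidity, viability was read by BacTiter-Glo luminescence.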
The depositor's hits bear a star; ? = inconclusive; . = no result given; [ ] = remark or other dose. Unless noted, calls follow the shape of the dose curve; as a rule, active = well fitted curve in the direction sought with a large enough effect; inconclusive = small, poorly fitted or top-dose-only effect, or another doubt; inactive = no such curve, though single readings can be large; an effect the other way counts as inactive or inconclusive. Potency is read from the fitted curve at half-maximal effect.

SMILES	TbPYK inhibitor	Sm TGR inh	Giardia FBPA inh	NS1 inh	LmPK inhibitor	RE007 growth inh
C=CCN(Cc1cn(C)nc1-c1cccc(Cl)c1)C1CCS(=O)(=O)C1 (stereo not drawn)	-5%	28µM*	1%	0%	2%	2%
COc1ccc2cc(CN(Cc3ccco3)C(=S)NCC3CCCO3)c(=O)[nH]c2c1 (stereo not drawn)	-5%	-27%[57.1 µM]	-19%	4%	-11%	-12%
CC(=O)c1cc(O)c2ccccc2c1O	-14%	8.9µM*	?	-2%	-11%	-13%
C[C@@H](CO)NC(=O)c1ccc2c3n(nc2c1)-c1ccccc1CO3	?	13%	0%	-6%	14µM*	-17%
COc1cc(NC(=O)CCN2CCN(c3ccccc3)CC2)cc(OC)c1	.	-2%	.	.	.	.
CCN(CC)c1cc2c(cc1F)c(=O)c(S(=O)(=O)c1ccccc1)cn2Cc1ccccc1	-3%	-1%	.	.	.	.
Cc1ccc(/C=C/C(=O)NCc2ccccn2)o1	?	18µM*	-10%	25%	1%	1%
Cc1ccc(C)c(NC(=O)CN2C(=O)c3cccnc3Oc3ccc(C)cc32)c1	2%[15.4 µM]	-16%	.	.	.	.
COc1cc2c(cc1OC)CN(C(=O)c1ccco1)CC2	-3%	?	1%	.	12%	9%
COc1cc(SC)ccc1C(=O)N1CCN(S(=O)(=O)/C=C/c2ccccc2)CC1	5%	40µM*	.	.	.	12%
CCCS(=O)(=O)N1CCN(S(=O)(=O)c2ccccc2)CC1	-1%	1%	8%	5%	-6%	24%
CC(C)(C(O)c1ccc([N+](=O)[O-])cc1)[N+](=O)[O-] (stereo not drawn)	.	.	-2%	.	.	.
Cc1ccc(NC(=O)COC(=O)CCc2c[nH]c3ccccc23)cc1	6%	.	.	.	.	3%
O=C(NCC(c1ccco1)S(=O)(=O)c1cccs1)c1ccc(Cl)cc1 (stereo not drawn)	3%	14µM*	.	.	.	.
C=CCN(CC=C)c1nc2ccccc2nc1C(C#N)C(=O)OC(C)C (stereo not drawn)	-5%	28µM*	-21%	-17%	1%	-25%
O=C(Nc1ccc2c(c1)OCO2)C1CCN(Cc2cc3c(cc2O)OCO3)CC1	-1%	2.8µM*	-23%	1%	5%	8%
CCOC(=O)N1CCC(NC(=O)CS(=O)(=O)Cc2nc(-c3cccc(Cl)c3)oc2C)CC1	3%	35µM*	5%	-4%	7%	-1%
COc1ccc(Cc2n[nH]c(=S)o2)cc1	-25%	35µM*	-27%	6%	1%	-17%
O=C(O)c1ccc(NC2=C(Cl)C(=O)c3ccccc3C2=O)cc1	-17%	?	?	0%	-17%	2%
Cn1c(-c2nonc2N)nc2ccccc21	-1%	9%	-3%	20%	2%	2%
CN(C)CC/C=C1\c2ccccc2COc2ccc(CC(=O)O)cc21	10%	.	.	.	.	.
Cc1ccccc1OCC(=O)Nc1ccc(C(=O)OCc2cc(=O)n3c(C)csc3n2)cc1	6%	5%	.	.	.	.
Cc1ccc(/C=C/C(=O)NCCc2cccc(Cl)c2)o1	16µM*	2.5µM*	3%	-65%	2%	10%
Cc1sc2c(c1C)CN(C1CC(C)(C)NC(C)(C)C1)CN2C(=O)c1ccco1	.	25µM*	0%	-8%	-4%	.
COc1ccc(OC)c(NC2=C(c3ccccc3)C(=O)c3ccccc32)c1	-7%	35µM*	.	.	.	.
SMILES	TbPYK inhibitor	Sm TGR inh	Giardia FBPA inh	NS1 inh	LmPK inhibitor	RE007 growth inh
C/C(=N\Nc1ccccc1C)c1cccnc1	2%	35µM*	-6%	-6%	-4%	-5%
CC(=O)c1ccc(OCC(=O)N(C2CCCCC2)C2CCS(=O)(=O)C2)cc1 (stereo not drawn)	0%	5%	.	.	.	2%
CCCOc1ccc(N2C(=O)CC(N3CCC(C(=O)OCC)CC3)C2=O)cc1 (stereo not drawn)	3%	0%	7%	-65%	7%	5.6µM*
CCc1cc(SC#N)cc(C)c1NC(=O)CCl	-8%	10µM*	-14%	-24%	-2%	23%
CCn1nccc1C(=O)Nc1ccc(Cl)cn1	-13%	-2%	-4%	6%	28µM*	-6%
CC1=C(C(=O)NCc2ccccc2C)C2(CCCCCC2)OC1=O	3%[15.4 µM]	-7%	.	.	.	.
CCOc1cc(C2C(C(=O)Nc3ccccc3)=C(C)Nc3ncnn32)cc(Br)c1O (stereo not drawn)	-13%	45µM*	.	.	.	.
COc1ccc(NC(=O)CN2C(=O)COc3ccc(S(=O)(=O)Nc4ccccc4)cc32)cc1OC	-6%	11%	.	.	.	.
O=C(NCc1ccco1)C1CCN(S(=O)(=O)N2CCOCC2)CC1	-14%	50µM*	6%	5%	-5%	16%
CC1=C(C#N)C(=O)NC(=O)/C1=C/c1ccc(-c2ccc(S(N)(=O)=O)cc2)o1	?	8.9µM*	4%	.	0%	4%
COc1ccc(NC(C)=O)c([N+](=O)[O-])c1[N+](=O)[O-]	5%	.	.	.	.	-6%
CCN(CC)C(=O)C(=O)c1cn(CC(=O)N2CCc3ccccc3C2)c2ccccc12	-2%	45µM*	1%	.	2%	8%
COC(=O)COc1ccc(S(=O)(=O)NCc2ccco2)cc1	6%	35µM*	2%	1%	-1%	1%
CCOC(=O)N1CCN(c2nc3c(C)cccn3c(=O)c2C=O)CC1	0%	40µM*	-1%	-5%	3%	-6%
CCOc1ccc(N2C(=O)CC(N)C2=O)cc1 (stereo not drawn)	-5%	3.5µM*	1%	-51%	-2%	7.1µM*
CCOC(=O)N1CCC(NC(=O)CS(=O)(=O)Cc2nc(-c3cccc(OC)c3)oc2C)CC1	-4%	1%	.	-1%	3%	13%
Cc1cc(C(F)(F)F)c2c(n1)sc1c(O)cc(=O)[nH]c12	-9%	2%	1%	29%	-10%	1%
COc1ccc(CC(=O)NCC(c2cccs2)S(=O)(=O)c2ccc(Cl)cc2)cc1 (stereo not drawn)	-3%	11µM*	.	.	.	.
S=C(Sc1ccc(Cl)cc1)Sc1ccc(Cl)cc1	.	2µM*	-9%	9%	1%	.

Screening results as filed in PubChem.
